Measurements from PubChem BioAssay (NCATS).
Results filed as inconclusive are left out. Values without a mark were called inactive. Calls come from the whole dose curve; as a rule, active = well fitted cell-killing curve with a large enough effect; inconclusive = small, poorly fitted or top-dose-only effect, or effect the other way; inactive = flat fitted curve, though single readings scatter.

Tested on: HeLa
Test: Primary qHTS to identify gynecologic anti-cancer compounds using libraries of approved drugs and bioactive compounds (AID 1345084); note: nearly all actives have a fitted effect of over 55% in size
Settings: Gynecologic cancer cell panel viability, ATPlite luminescence, 48 h; series mostly up to 57.5 µM; activity change, negative = cytotoxicity: at the top concentration
Summary of the method: (§1)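 ATP-based viability (ATPlite), 1,000 cells/well, 16 h pre-incubation, 48 h compound at 37 C, 5% CO2, 15 min RT before read.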
% is set by controls: 0 for no effect and ±100 for the full control effect.

SMILES | activity change, negative = cytotoxicity [%]
C#Cc1ccc(-c2ccccc2F)cc1 | -0.679
NS(=O)(=O)c1cc(C(=O)NN2C[C@H]3[C@H]4CCC(C4)[C@H]3C2)ccc1Cl | 3.33
Cc1[nH]cnc1-c1ccc(Cl)cc1 | -2.64
c1ccc2c(c1)CCc1ccccc1N2 | 2.81
COC(=O)c1cc(S(N)(=O)=O)ccc1OC | -6.48
CCOc1ccccc1OCC1CNCCO1 (centres undefined) | 9.38
O=C(C1CCCCC1)N1CC(=O)N2CCCc3ccccc3C2C1 (centres undefined) | 0.32
CCn1ccc(NS(=O)(=O)c2ccc(N)cc2)nc1=O | 2.57
CSCC[C@H](NC(=O)[C@H](Cc1c[nH]c2ccccc12)NC(=O)CCNC(=O)OC(C)(C)C)C(=O)N[C@@H](CC(=O)O)C(=O)N[C@@H](Cc1ccccc1)C(N)=O | 10.8
O=C(O)C(=O)Nc1cccc(-c2nn[nH]n2)c1 | 2.66
COc1ccc(CCC(C)=O)cc1 | -2.26
COc1cc(S(N)(=O)=O)cc(C(=O)O)c1OC | 8.5

Tested on: Hek293T
Test: as above
Settings: Gynecologic cancer cell panel viability, ATPlite luminescence, 48 h, control line for the selectivity index; series mostly up to 57.5 µM; activity change, negative = cytotoxicity: at the top concentration
Summary of the method: as §1

SMILES | activity change, negative = cytotoxicity
COCCc1ccccn1 | 22.4%
OC1(c2ccccc2)CCNCC1 | -5.04%
O=C1NC(c2ccccc2)(c2ccccc2)C(=O)N1COP(=O)(O)O | -6.05%
COC(=O)c1cc(Cl)ccc1OC | 1.75%
COC(=O)CCCCC(CCSS/C(CCO)=C(\C)N(C=O)Cc1cnc(C)nc1N)SC(C)=O (centres undefined) | -2%
COc1ccc2nc(SCc3ncc(C)c(OC)c3C)[nH]c2c1 | -5.23%
Cc1ccc(C(C)OC(=O)C2(C)CCC(C(=O)O)C2(C)C)cc1 (centres undefined) | 0.0629%
CN(C)CCN1CCN(c2cccc(Cl)c2)C1=O | 3.58%
CCOC(=O)C(=O)CCCCCCl | 1.48%
CCOC(=O)Oc1ccc(CCNC(=O)[C@H](CCSC)NC(C)=O)cc1OC(=O)OCC | -2.35%
COC(=O)c1cc(Cl)c(NC(C)=O)cc1OC | 4.17%
CCN1CCN(c2cc(-c3ccc(F)cc3)c3c(n2)CCCCCC3)CC1 | -0.936% [at 25.3 µM]
CCCc1ncc(C(=O)O)s1 | -0.125%
Cc1coc2ccccc2c1=O | 0.859%
O=C1CC2(CCCC2)CC(=O)N1 | 4.16%
COC(=O)/C=C\C(=O)OC | -0.0237%
C#CC(C)(CC)OC(=O)c1ccccc1C(=O)O (centres undefined) | -0.274%
O=C(O)Cn1c(=O)n(Cc2ccc(Br)cc2F)c(=O)c2ccc(Cl)cc21 | -1.95%

SMILES | activity change, negative = cytotoxicity
CN1CCN(N)CC1 | -0.261%
CC(CC(C#N)(c1ccccc1)C(C)C)N(C)C (centres undefined) | 11.4%
CCOC(=O)CN1CCCC1=O | -5.18%
CC(C)(C)NCC(O)COc1ccccc1OCC1CCCO1 (centres undefined) | -0.041%
CCN(CC)CC(=O)Oc1ccc(NC(C)=O)cc1 | 0.878%
COC(=O)/C=C(/C)N | 3.5%
C#Cc1ccc(-c2ccccc2F)cc1 | -3.34%
NS(=O)(=O)c1cc(C(=O)NN2C[C@H]3[C@H]4CCC(C4)[C@H]3C2)ccc1Cl | -0.937%
Cc1[nH]cnc1-c1ccc(Cl)cc1 | 2.43%
c1ccc2c(c1)CCc1ccccc1N2 | -3.45%
COC(=O)c1cc(S(N)(=O)=O)ccc1OC | 5.36%
CCOc1ccccc1OCC1CNCCO1 (centres undefined) | -1.02%
O=C(C1CCCCC1)N1CC(=O)N2CCCc3ccccc3C2C1 (centres undefined) | -11.4%
CCn1ccc(NS(=O)(=O)c2ccc(N)cc2)nc1=O | 0.534%
CSCC[C@H](NC(=O)[C@H](Cc1c[nH]c2ccccc12)NC(=O)CCNC(=O)OC(C)(C)C)C(=O)N[C@@H](CC(=O)O)C(=O)N[C@@H](Cc1ccccc1)C(N)=O | 2.55%
O=C(O)C(=O)Nc1cccc(-c2nn[nH]n2)c1 | 0.144%
COc1ccc(CCC(C)=O)cc1 | 8.55%
COc1cc(S(N)(=O)=O)cc(C(=O)O)c1OC | 4.36%

Tested on: JEG-3
Test: as above
Settings: Gynecologic cancer cell panel viability, ATPlite luminescence, 48 h; series mostly up to 57.5 µM; activity change, negative = cytotoxicity: at the top concentration
Summary of the method: as §1

SMILES | activity change, negative = cytotoxicity
COCCc1ccccn1 | 9.22%
OC1(c2ccccc2)CCNCC1 | 26.4%
O=C1NC(c2ccccc2)(c2ccccc2)C(=O)N1COP(=O)(O)O | -6.66%
COC(=O)c1cc(Cl)ccc1OC | 7.26%
COC(=O)CCCCC(CCSS/C(CCO)=C(\C)N(C=O)Cc1cnc(C)nc1N)SC(C)=O (centres undefined) | -5.22%
COc1ccc2nc(SCc3ncc(C)c(OC)c3C)[nH]c2c1 | -13%
Cc1ccc(C(C)OC(=O)C2(C)CCC(C(=O)O)C2(C)C)cc1 (centres undefined) | -1.21%
CN(C)CCN1CCN(c2cccc(Cl)c2)C1=O | 4.5%
CCOC(=O)C(=O)CCCCCCl | -7.26%
CCOC(=O)Oc1ccc(CCNC(=O)[C@H](CCSC)NC(C)=O)cc1OC(=O)OCC | -12.5%
COC(=O)c1cc(Cl)c(NC(C)=O)cc1OC | 8.89%
CCN1CCN(c2cc(-c3ccc(F)cc3)c3c(n2)CCCCCC3)CC1 | 6.94% [at 25.3 µM]
CCCc1ncc(C(=O)O)s1 | -0.848%
Cc1coc2ccccc2c1=O | -5.8%
O=C1CC2(CCCC2)CC(=O)N1 | 3.21%
COC(=O)/C=C\C(=O)OC | -6.96%
C#CC(C)(CC)OC(=O)c1ccccc1C(=O)O (centres undefined) | -13.4%
O=C(O)Cn1c(=O)n(Cc2ccc(Br)cc2F)c(=O)c2ccc(Cl)cc21 | -0.244%

SMILES | activity change, negative = cytotoxicity
CN1CCN(N)CC1 | 24.4%
CC(CC(C#N)(c1ccccc1)C(C)C)N(C)C (centres undefined) | 16.5%
CCOC(=O)CN1CCCC1=O | -3.53%
CC(C)(C)NCC(O)COc1ccccc1OCC1CCCO1 (centres undefined) | -14.7%
CCN(CC)CC(=O)Oc1ccc(NC(C)=O)cc1 | 4.36%
COC(=O)/C=C(/C)N | 7.03%
C#Cc1ccc(-c2ccccc2F)cc1 | -2.05%
NS(=O)(=O)c1cc(C(=O)NN2C[C@H]3[C@H]4CCC(C4)[C@H]3C2)ccc1Cl | -1.07%
Cc1[nH]cnc1-c1ccc(Cl)cc1 | 17.4%
c1ccc2c(c1)CCc1ccccc1N2 | 3.86%
COC(=O)c1cc(S(N)(=O)=O)ccc1OC | 10.4%
CCOc1ccccc1OCC1CNCCO1 (centres undefined) | -10.7%
O=C(C1CCCCC1)N1CC(=O)N2CCCc3ccccc3C2C1 (centres undefined) | -8.5%
CCn1ccc(NS(=O)(=O)c2ccc(N)cc2)nc1=O | -1.05%
CSCC[C@H](NC(=O)[C@H](Cc1c[nH]c2ccccc12)NC(=O)CCNC(=O)OC(C)(C)C)C(=O)N[C@@H](CC(=O)O)C(=O)N[C@@H](Cc1ccccc1)C(N)=O | -16.4%
O=C(O)C(=O)Nc1cccc(-c2nn[nH]n2)c1 | 6.93%
COc1ccc(CCC(C)=O)cc1 | 4.77%
COc1cc(S(N)(=O)=O)cc(C(=O)O)c1OC | 2.98%
